# According to PubChem BioAssay AID1159580 (chemical genetic matrix, 2015):
# Values joined by “and” are separate entries in the source; they are usually repeats but may differ in a detail not shown here. Equal values may be shown once. Out of some 5,500 compounds screened, about 2,000 (36%) were called active. Inconclusive results (about 18%) are left out. The list shows a part of the results. A number with no mark means an inactive call. No stated cut-off is given here; in the data, active means normalized growth mostly below about 0.91 (no sharp cut-off); inconclusive means no clear call, values can overlap the other calls; inactive means mostly above about 0.92.
# Assay: chemical genetic growth profiling, strain panel (AID 1159580);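 further: tested at 20 µM; growth read once vehicle control cultures reached saturation at 30 °C; 1 = growth at the plate median or of vehicle wells; lower values mean less growth of the strain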
# Details: S. cerevisiae deletion strains, growth OD
smiles,measurement,setting,value
CC(=O)OC1CCC23CC1(C)CCC2C(C)(C)CC3OC(C)=O (stereo unspecified),normalized growth,"locus YAL021C, strain ccr4, hits give low values",1.04
same,normalized growth,"locus YAL026C, strain drs2, hits give low values",1.02
same,normalized growth,"locus YAL030W, strain snc1, hits give low values",0.996
same,normalized growth,"locus YBL061C, strain skt5, hits give low values",1.01
same,normalized growth,"locus YBR009C, strain hhf1, hits give low values",1.01
same,normalized growth,"locus YBR021W, strain FUR4, hits give low values",1.01
same,normalized growth,"locus YBR023C, strain chs3, hits give low values",0.981
same,normalized growth,"locus YBR171W, strain sec66, hits give low values",0.999
same,normalized growth,"locus YBR229C, strain ROT2, hits give low values",0.988
same,normalized growth,"locus YBR231C, strain swc5, hits give low values",1.02
same,normalized growth,"locus YBR279W, strain paf1, hits give low values",1.04
same,normalized growth,"locus YCL011C, strain gbp2, hits give low values",0.995
same,normalized growth,"locus YCL016C, strain dcc1, hits give low values",0.978
same,normalized growth,"locus YCL029C, strain bik1, hits give low values",1.01
same,normalized growth,"locus YCL061C, strain MRC1, hits give low values",1.01
same,normalized growth,"locus YCL069W, strain vba3, hits give low values",0.991
same,normalized growth,"locus YCR088W, strain abp1, hits give low values",0.992
same,normalized growth,"locus YDL005C, strain med2, hits give low values",0.994
same,normalized growth,"locus YDL035C, strain GPR1, hits give low values",1.01
same,normalized growth,"locus YDL040C, strain nat1, hits give low values",0.999
same,normalized growth,"locus YDL074C, strain BRE1, hits give low values",1.01
same,normalized growth,"locus YDL101C, strain DUN1, hits give low values",1.04
same,normalized growth,"locus YDL134C, strain PPH21, hits give low values",1.02
same,normalized growth,"locus YDL185W, strain tfp1, hits give low values",1.03
same,normalized growth,"locus YDL192W, strain arf1, hits give low values",0.974
same,normalized growth,"locus YDR001C, strain nth1, hits give low values",0.984
same,normalized growth,"locus YDR069C, strain doa4, hits give low values",1.01
same,normalized growth,"locus YDR101C, strain arx1, hits give low values",0.98
same,normalized growth,"locus YDR137W, strain rgp1, hits give low values",0.882
same,normalized growth,"locus YDR159W, strain sac3, hits give low values",1.03
same,normalized growth,"locus YDR162C, strain NBP2, hits give low values",0.95
same,normalized growth,"locus YDR195W, strain ref2",1.03
same,normalized growth,"locus YDR297W, strain sur2, hits give low values",1.01
same,normalized growth,"locus YDR318W, strain mcm21, hits give low values",1
same,normalized growth,"locus YDR334W, strain swr1, hits give low values",1.01
same,normalized growth,"locus YDR335W, strain msn5, hits give low values",1
same,normalized growth,"locus YDR388W, hits give low values",0.989
same,normalized growth,"locus YDR392W, strain spt3, hits give low values",0.528 (active)
same,normalized growth,"locus YDR502C, strain sam2, hits give low values",1.01
same,normalized growth,"locus YEL003W, strain gim4, hits give low values",1.03
same,normalized growth,"locus YEL037C, strain rad23, hits give low values",1.01
same,normalized growth,"locus YEL061C, strain CIN8 (second series), hits give low values",1
same,normalized growth,"locus YER015W, strain faa2, hits give low values",1.02
same,normalized growth,"locus YER016W, strain bim1, hits give low values",1
same,normalized growth,"locus YER110C, hits give low values",1.03
same,normalized growth,"locus YER111C, strain swi4, hits give low values",1.01
same,normalized growth,"locus YER155C, strain BEM2 (second series), hits give low values",0.99
same,normalized growth,"locus YER155C, strain BEM2, hits give low values",1.02
same,normalized growth,"locus YER167W, strain BCK2, hits give low values",0.997
same,normalized growth,"locus YFR010W, strain ubp6, hits give low values",1.05
same,normalized growth,"locus YGL078C, strain dbp3, hits give low values",1
same,normalized growth,"locus YGL086W, strain mad1, hits give low values",0.959
same,normalized growth,"locus YGL167C, strain pmr1, hits give low values",0.993
same,normalized growth,"locus YGL173C, strain kem1, hits give low values",1.03
same,normalized growth,"locus YGL227W, strain vid30, hits give low values",1.01
same,normalized growth,"locus YGL240W, strain doc1, hits give low values",1.01
same,normalized growth,"locus YGL248W, strain PDE1, hits give low values",1.04
same,normalized growth,"locus YGL253W, strain hxk2, hits give low values",1.02
same,normalized growth,"locus YGR078C, strain PAC10, hits give low values",0.987
same,normalized growth,"locus YGR135W, strain pre9, hits give low values",1.02
same,normalized growth,"locus YGR252W, strain gcn5, hits give low values",1.1
same,normalized growth,"locus YHR013C, strain ard1, hits give low values",1.01
same,normalized growth,"locus YHR027C, strain rpn1, hits give low values",1
same,normalized growth,"locus YHR030C, strain SLT2, hits give low values",1.01
same,normalized growth,"locus YHR079C, strain IRE1 (second series), hits give low values",0.995
same,normalized growth,"locus YHR079C, strain IRE1, hits give low values",1.01
same,normalized growth,"locus YHR094C, strain hxt1, hits give low values",0.998
same,normalized growth,"locus YHR129C, strain ARP1, hits give low values",1
same,normalized growth,"locus YHR142W, strain chs7, hits give low values",0.963
same,normalized growth,"locus YHR200W, strain rpn10, hits give low values",0.995
same,normalized growth,"locus YIL066C, strain RNR3, hits give low values",0.997
same,normalized growth,"locus YIL073C, strain SPO22, hits give low values",0.995
same,normalized growth,"locus YIL125W, strain kgd1, hits give low values",0.998
same,normalized growth,"locus YIR030C, strain dcg1, hits give low values",0.988
same,normalized growth,"locus YJL092W, strain hpr5, hits give low values",1.01
same,normalized growth,"locus YJL095W, strain BCK1 (second series), hits give low values",1.01
same,normalized growth,"locus YJL095W, strain BCK1, hits give low values",0.969 and 1.04
same,normalized growth,"locus YJL115W, strain asf1, hits give low values",1.01
same,normalized growth,"locus YJL129C, strain trk1, hits give low values",0.881
same,normalized growth,"locus YJL134W, strain LCB3, hits give low values",0.998
same,normalized growth,"locus YJL154C, strain vps35, hits give low values",1
same,normalized growth,"locus YJL164C, strain tpk1, hits give low values",1.02
same,normalized growth,"locus YJL166W, strain qcr8, hits give low values",0.993
same,normalized growth,"locus YJL168C, strain set2, hits give low values",0.985
same,normalized growth,"locus YJL187C, strain SWE1 (second series), hits give low values",1.07
same,normalized growth,"locus YJR043C, strain POL32, hits give low values",1.04
same,normalized growth,"locus YJR066W, strain TOR1, hits give low values",0.98
same,normalized growth,"locus YJR075W, strain HOC1, hits give low values",0.999
same,normalized growth,"locus YKL009W, strain mrt4, hits give low values",0.992
same,normalized growth,"locus YKL068W, hits give low values",0.972
same,normalized growth,"locus YKL085W, strain MDH1 (second series), hits give low values",0.967
same,normalized growth,"locus YKL085W, strain MDH1, hits give low values",0.967
same,normalized growth,"locus YKL160W, strain elf1, hits give low values",1
same,normalized growth,"locus YKR001C, strain vps1, hits give low values",1.01
same,normalized growth,"locus YKR026C, strain gcn3, hits give low values",0.991
same,normalized growth,"locus YKR091W, strain srl3, hits give low values",0.981
same,normalized growth,"locus YLL001W, strain dnm1, hits give low values",0.995
same,normalized growth,"locus YLL026W, hits give low values",1
same,normalized growth,"locus YLL041C, strain sdh2, hits give low values",0.994
same,normalized growth,"locus YLR027C, strain aat2, hits give low values",1.01
same,normalized growth,"locus YLR039C, strain RIC1, hits give low values",0.968
same,normalized growth,"locus YLR058C, strain SHM2, hits give low values",1.05
same,normalized growth,"locus YLR102C, strain apc9, hits give low values",1.01
same,normalized growth,"locus YLR113W, strain HOG1, hits give low values",1
same,normalized growth,"locus YLR221C, strain rsa3, hits give low values",1.01
same,normalized growth,"locus YLR258W, strain gsy2, hits give low values",1.01
same,normalized growth,"locus YLR262C, strain YPT6 (second series), hits give low values",0.961
same,normalized growth,"locus YLR262C, strain YPT6, hits give low values",0.929
same,normalized growth,"locus YLR268W, strain sec22, hits give low values",0.997
same,normalized growth,"locus YLR320W, strain mms22, hits give low values",0.959
same,normalized growth,"locus YLR342W, strain FKS1 (second series), hits give low values",1
same,normalized growth,"locus YLR342W, strain FKS1, hits give low values",0.988
same,normalized growth,"locus YLR357W, strain rsc2, hits give low values",1.07
same,normalized growth,"locus YLR370C, strain arc18, hits give low values",1.04
same,normalized growth,"locus YLR371W, strain rom2, hits give low values",0.959
same,normalized growth,"locus YLR384C, strain iki3, hits give low values",0.997
same,normalized growth,"locus YLR418C, strain cdc73, hits give low values",0.904
same,normalized growth,"locus YML016C, strain PPZ1, hits give low values",1.02
same,normalized growth,"locus YML032C, strain rad52, hits give low values",1.01
same,normalized growth,"locus YML120C, strain ndi1, hits give low values",0.965
same,normalized growth,"locus YML124C, strain tub3, hits give low values",0.99
same,normalized growth,"locus YMR058W, strain fet3, hits give low values",1.03
same,normalized growth,"locus YMR078C, strain ctf18, hits give low values",0.991
same,normalized growth,"locus YMR125W, strain sto1, hits give low values",1
same,normalized growth,"locus YMR129W, hits give low values",1
same,normalized growth,"locus YMR205C, strain PFK2, hits give low values",0.924
same,normalized growth,"locus YMR223W, strain ubp8, hits give low values",1
same,normalized growth,"locus YMR231W, strain pep5, hits give low values",1.02
same,normalized growth,"locus YMR307W, strain GAS1, hits give low values",0.976
same,normalized growth,"locus YNL067W, strain RPL9B, hits give low values",1.01
same,normalized growth,"locus YNL071W, strain lat1, hits give low values",0.836 (active)
same,normalized growth,"locus YNL153C, strain GIM3, hits give low values",1.03
same,normalized growth,"locus YNL183C, strain NPR1, hits give low values",0.974
same,normalized growth,"locus YNL209W, strain ssb2, hits give low values",1.01
same,normalized growth,"locus YNL233W, strain BNI4, hits give low values",1.01
same,normalized growth,"locus YNL248C, strain rpa49, hits give low values",1.04
same,normalized growth,"locus YNL250W, strain rad50, hits give low values",1.03
same,normalized growth,"locus YNL271C, strain bni1, hits give low values",0.996
same,normalized growth,"locus YNL298W, strain CLA4, hits give low values",1
same,normalized growth,"locus YNL307C, strain MCK1, hits give low values",0.943
same,normalized growth,"locus YNL322C, strain KRE1 (second series), hits give low values",1.01
same,normalized growth,"locus YNL322C, strain KRE1, hits give low values",1
same,normalized growth,"locus YNR049C, strain mso1, hits give low values",0.984
same,normalized growth,"locus YNR052C, strain pop2, hits give low values",1.01
same,normalized growth,"locus YOL012C, strain htz1",0.724
same,normalized growth,"locus YOL147C, strain pex11, hits give low values",1
same,normalized growth,"locus YOR001W, strain rrp6, hits give low values",1.04
same,normalized growth,"locus YOR061W, strain CKA2, hits give low values",1.03
same,normalized growth,"locus YOR069W, strain VPS5, hits give low values",1.01
same,normalized growth,"locus YOR070C, strain gyp1, hits give low values",1.01
same,normalized growth,"locus YOR080W, strain dia2, hits give low values",1.02
same,normalized growth,"locus YOR083W, strain WHI5, hits give low values",1.02
same,normalized growth,"locus YOR106W, strain vam3, hits give low values",1.01
same,normalized growth,"locus YOR136W, strain idh2, hits give low values",1.02
same,normalized growth,"locus YOR144C, strain elg1, hits give low values",0.993
same,normalized growth,"locus YOR184W, strain ser1, hits give low values",0.852 (active)
same,normalized growth,"locus YOR231W, strain MKK1, hits give low values",1.04
same,normalized growth,"locus YOR265W, strain rbl2, hits give low values",1.02
same,normalized growth,"locus YOR270C, strain vph1, hits give low values",0.851
same,normalized growth,"locus YOR290C, strain snf2, hits give low values",0.977
same,normalized growth,"locus YOR316C, strain cot1, hits give low values",1
same,normalized growth,"locus YPL051W, strain arl3, hits give low values",0.994
same,normalized growth,"locus YPL078C, strain atp4, hits give low values",0.941
same,normalized growth,"locus YPL106C, strain sse1, hits give low values",1.07
same,normalized growth,"locus YPL240C, strain hsp82, hits give low values",0.999
same,normalized growth,"locus YPL256C, strain CLN2, hits give low values",1.02
same,normalized growth,"locus YPR119W, strain clb2, hits give low values",0.988
same,normalized growth,"locus YPR141C, strain kar3, hits give low values",0.971
same,normalized growth,"locus YPR163C, strain tif3, hits give low values",0.991
same,normalized growth,"locus YPR167C, strain met16, hits give low values",0.994
same,normalized growth,"strain wtn01, hits give low values",0.985
